Hit rate of the full screen: of about 52,000 compounds, about 4,300 (8.3%) were called active. This is one part of a sample in which actives are shown more often than they occur. Cut-off read from the data, not from the text of the source: active = survival mostly below about 52% (no sharp cut-off); inactive = mostly above about 56%.
System: DeltatarO mutant
Experiment: S. aureus survival, RN4220 and DeltatarO strains – OD600, teichoic acid synthesis inhibitors, primary screen (AID 463173)
Conditions: S. aureus RN4220 wild type/DeltatarO growth, OD600, 18 h, stronger effect = lower value, screened at 18.75 µg/mL (by protocol)

Structure (SMILES)	survival
Cc1cccc(Cn2cc(C(=O)Nc3cc(F)ccc3F)ccc2=O)c1	74% (inactive)
CCOc1ccccc1C(=O)NCC(c1ccc(N(C)C)cc1)N1CCc2ccccc21 (stereo unspecified)	102% (inactive)
COc1cc(CN(C(=O)c2cccc(Cl)c2)c2ccccn2)cc(OC)c1OC	82% (inactive)
COc1ccccc1NC(=O)c1c(-c2ccc(C)cc2)nnc2ccccc12	105% (inactive)
CCOC(=O)c1c(NC(=O)c2cc(=O)c3c(C)cc(C)cc3o2)sc(C)c1C	61% (inactive)
O=C(Cn1nc2c(cc1=O)CCCC2)NCc1ccccc1Cl	144% (inactive)
CSc1ncc(Cl)c(C(=O)NCc2ccc(C)cc2)n1	84% (inactive)
Cc1cccc(C(=O)NC2(C(F)(F)F)N=C(c3ccccc3)N(C3CCCCC3)C2=O)c1 (stereo unspecified)	68% (inactive)
O=C(Nc1ccc(Cl)cc1)C1CCN(S(=O)(=O)c2ccc(Br)s2)CC1	47% (active)
O=C(CCn1cnc2ccccc2c1=O)NCc1ccccc1	109% (inactive)
Cc1cccc(N2CCN(CCCNC(=O)c3sc4ncccc4c3-n3cccc3)CC2C)c1 (stereo unspecified)	105% (inactive)
O=C(Nc1cccnc1N1CCOCC1)c1cc2ccccc2oc1=O	79% (inactive)
CCC(=O)N1CCCc2cc(S(=O)(=O)N3CCC(C(=O)NC4CCC(C)CC4)CC3)ccc21 (stereo unspecified)	123% (inactive)
CCOc1ccc(NC(=O)N2CCC(CN3CCc4ccccc4C3)CC2)cc1	-1% (active)
Cc1ccc(C)c(NC(=O)Cn2c(=O)n(Cc3ccccc3)c(=O)c3oc4ccccc4c32)c1	62% (inactive)
COc1cc(Cl)c(C)cc1NC(=O)c1cc2c(s1)-c1c(C)cccc1OC2	90% (inactive)
COc1ccc(OCC(=O)NC(Cc2c[nH]c3ccccc23)C(=O)O)cc1 (stereo unspecified)	60% (inactive)
Cc1ccc(-c2nn(CC(=O)NC3CCCCC3)c3c2cnc2ccc(F)cc23)cc1C	0% (active)
COc1ccc(NC(=O)c2ccco2)cc1NC(=O)COc1ccc(C)cc1C	56% (inactive)

Structure (SMILES)	survival
O=C(Oc1ccccc1)c1ccc(F)cc1	74% (inactive)
Cc1cc(Cl)ccc1OCC(=O)N1CCC(c2nc3ccccc3o2)CC1	54% (inactive)
COc1ccc2nc3sc(C(=O)NCCc4ccc(Cl)cc4)cc3cc2c1	103% (inactive)
Cc1ccc(-c2cc(-c3ccccc3)nc(N3CCCC3)n2)cc1	115% (inactive)
COc1ccccc1C(=O)Nc1ccc(OCc2cc(=O)n3cccc(C)c3n2)cc1	94% (inactive)
CCOc1ccccc1-n1nnc(-c2nc(-c3ccccc3C)no2)c1C	96% (inactive)
CC1=C(C(=O)OC2CCCCCC2)C(c2c(F)cccc2Cl)CC(=O)N1 (stereo unspecified)	57% (inactive)
Cc1ccc(NC(=O)CSc2nc(-c3ccco3)cc(C(F)(F)F)n2)cc1	129% (inactive)
CCOC(=O)c1cnc2c(ccc3ccccc32)c1Nc1cccc(OC)c1	29% (active)
Cc1cccc(N2CCN(C(c3ccc(F)cc3)c3nnc(-c4ccccc4)o3)CC2)c1C (stereo unspecified)	39% (active)
O=C(NCCCN1CCN(c2ccccc2)CC1)c1ccc2nc(Cc3ccccc3)oc2c1	92% (inactive)
COC(=O)c1ccc(OCC2c3cc(OC)c(OC)cc3CCN2C(=O)COc2ccc(Cl)cc2)cc1 (stereo unspecified)	78% (inactive)
COc1ccc(NC(=O)Cn2nc(SC)c(S(=O)(=O)c3ccc(C)cc3)c2N)cc1OC	25% (active)
Cc1ccc(S(=O)(=O)c2nnn3c2nc(NC2CCCCCC2)c2sccc23)cc1C	-4% (active)
COc1cn(CC(=O)Nc2cccc(C)c2)c(CN2CCCCC2)cc1=O	85% (inactive)
N/N=C1\C(=N/O)CCc2nonc21	95% (inactive)
Cc1nc2c(C(=O)NCCc3ccccc3)cnn2c(C)c1Cc1c(F)cccc1Cl	79% (inactive)
O=C(CSc1nc2cc3ccccc3cc2[nH]1)Nc1cccc(C(F)(F)F)c1	74% (inactive)
Cc1ccc2oc(-c3cc(NC(=O)Cc4ccccc4)ccc3Cl)nc2c1	52% (active)

Structure (SMILES)	survival
N#C/C(=C\c1ccc(F)cc1)C(=O)NCC1CCCO1 (stereo unspecified)	68% (inactive)
CC(C)OC(=O)c1cccc(NC(=O)Cn2nnc3sc4c(c3c2=O)CCCC4)c1	75% (inactive)
COc1ccc(OC)c(NC(=O)c2cc3cccc(OC)c3oc2=O)c1	77% (inactive)
CS(=O)(=O)N1CCC(c2nc3c(nnn3Cc3ccc(F)cc3)c(=O)[nH]2)CC1	102% (inactive)
CCc1ccccc1NC(=O)Cn1nc(C(F)(F)F)c2c1CCC2	75% (inactive)
CCOc1cc(-c2nc(-c3ccc(-c4ccc(C)cc4)nc3OC)no2)cc(OCC)c1OCC	69% (active)
COc1cccc(Cn2c(=O)n(Cc3ccco3)c(=O)c3oc4ccccc4c32)c1	66% (inactive)
CC1CCc2nc3ncn(Cc4ccccc4C#N)c(=O)c3cc2C1 (stereo unspecified)	81% (inactive)
COc1cc2ccccc2cc1C(=O)Nc1ccc2oc(-c3ccc(F)cc3Cl)nc2c1	59% (inactive)
CNC(=O)C1CCC(Cn2c(=O)[nH]c3ccsc3c2=O)CC1 (stereo unspecified)	99% (inactive)
COc1ccc(N(CC(=O)N2CCN(c3ccc(F)cc3)CC2)S(=O)(=O)c2c(C)n[nH]c2C)cc1	70% (inactive)
N#C/C(=C\c1ccc[nH]1)C(=O)N1CCc2ccccc2C1	72% (inactive)
Cc1noc(Cn2c(=O)c3cc4c(cc3n(CC(=O)Nc3cccc(Cl)c3)c2=O)OCO4)n1	122% (inactive)
Cc1cc(C)cc(NC(=O)C(=O)NCC(c2ccc3c(c2)OCO3)N2CCOCC2)c1 (stereo unspecified)	107% (inactive)
CCOc1ccc(-c2ncnn2-c2sc3c(c2C#N)CCCCC3)cc1	5% (active)
Cc1ccc(NC(=O)c2c(C)oc3ccc(O)c(CN4CCCC4)c23)c(C)c1	67% (inactive)
CCN(Cc1ccccc1)C(=O)Cn1c(=O)n(-c2ccc(C)c(C)c2)c(=O)c2c(C)c(C)sc21	84% (inactive)
Cc1cccc(NC(=O)C2CCN(S(=O)(=O)c3cccc4nsnc34)CC2)c1	84% (inactive)

Source: PubChem BioAssay AID463173 (ICCB-Longwood Screening Facility, Harvard Medical School, 2010)
